Data: PubChem BioAssay (NCATS)
Records with an inconclusive call do not appear. Entries that show only a call come without a potency. Active and inactive are the calls of the source. Calls come from the whole dose curve; as a rule, active = well fitted curve in the direction sought with a large enough effect; inconclusive = small, poorly fitted or top-dose-only effect, or another doubt; inactive = no such curve, though single readings can be large; an effect the other way counts as inactive or inconclusive.

test system: not listed separately; experiment: Validation screen for small molecules that induce genotoxicity in human embryonic kidney (HEK293T) cells expressing luciferase-tagged ELG1 (AID 493106); conditions: luminescence; series mostly up to 46.1 µM
Outline: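 Luminescence from an ELG1-luciferase fusion serves as the read-out, rising when genetic stress elevates ELG1 protein. HEK293T reporter cells (2,000 per well) received 23 nL compound, incubated 16 hr at 37 °C, then ONE-Glo for 30 min at room temperature.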

Row | SMILES | outcome
1 | Cc1ccc(S(=O)(=O)N[C@@H](Cc2ccccc2)C(=O)CCl)cc1 | inactive
2 | CCN1CCCC1CNC(=O)c1cc(S(N)(=O)=O)ccc1OC (configuration not stated) | inactive
3 | CC1CC2C3CCC4=CC(=O)C=C[C@]4(C)[C@@]3(F)[C@@H](O)C[C@]2(C)[C@@]1(O)C(=O)CO (some centres not stated) | inactive
4 | O=C(O)C1CCCN(CCC=C(c2ccccc2)c2ccccc2)C1 (configuration not stated) | inactive
5 | CCN(CC)CC#CCOC(=O)C(O)(c1ccccc1)C1CCCCC1 (configuration not stated) | inactive
6 | CCCCS(=N)(=O)CCC(N)C(=O)O (configuration not stated) | inactive
7 | CC1=C(C(=O)O)N2C(=O)[C@@H](NC(=O)C(N)c3ccccc3)[C@H]2SC1 (some centres not stated) | inactive
8 | NC(=O)c1cccc(N)c1 | inactive
9 | COc1cc2nc(N3CCCN(C)CC3)nc(NC3CCN(Cc4ccccc4)CC3)c2cc1OC | inactive
10 | N[C@@H](Cc1ccc(O)c(O)c1)C(=O)O | inactive
11 | CC(C)NCC(O)c1ccc(NS(C)(=O)=O)cc1 (configuration not stated) | inactive
12 | COc1cc2ncnc(Nc3cccc(Cl)c3)c2cc1OC | inactive
13 | NC(=O)c1ccc2[nH]ccc2c1 | inactive
14 | CCN(CC)CCn1c(=O)c(Cc2ccc(OC)cc2)nc2ccccc21 | inactive

target: ATPase family AAA domain-containing protein 5 (Homo sapiens) (UniProt Q96QE3); experiment: Validation screen for small molecules that inhibit ELG1-dependent DNA repair in human embryonic kidney (HEK293T) cells expressing luciferase-tagged ELG1 (AID 493107); conditions: HEK293T ELG1-luciferase level, luminescence, 5-fluorouridine co-treatment, 16 h; series mostly up to 46.1 µM; note: nearly all actives have a fitted effect of over 70% in size; note: potency is the fitted concentration of half-maximal effect
Sequence (Q96QE3 whole entry, looked up, the tested form may be a part): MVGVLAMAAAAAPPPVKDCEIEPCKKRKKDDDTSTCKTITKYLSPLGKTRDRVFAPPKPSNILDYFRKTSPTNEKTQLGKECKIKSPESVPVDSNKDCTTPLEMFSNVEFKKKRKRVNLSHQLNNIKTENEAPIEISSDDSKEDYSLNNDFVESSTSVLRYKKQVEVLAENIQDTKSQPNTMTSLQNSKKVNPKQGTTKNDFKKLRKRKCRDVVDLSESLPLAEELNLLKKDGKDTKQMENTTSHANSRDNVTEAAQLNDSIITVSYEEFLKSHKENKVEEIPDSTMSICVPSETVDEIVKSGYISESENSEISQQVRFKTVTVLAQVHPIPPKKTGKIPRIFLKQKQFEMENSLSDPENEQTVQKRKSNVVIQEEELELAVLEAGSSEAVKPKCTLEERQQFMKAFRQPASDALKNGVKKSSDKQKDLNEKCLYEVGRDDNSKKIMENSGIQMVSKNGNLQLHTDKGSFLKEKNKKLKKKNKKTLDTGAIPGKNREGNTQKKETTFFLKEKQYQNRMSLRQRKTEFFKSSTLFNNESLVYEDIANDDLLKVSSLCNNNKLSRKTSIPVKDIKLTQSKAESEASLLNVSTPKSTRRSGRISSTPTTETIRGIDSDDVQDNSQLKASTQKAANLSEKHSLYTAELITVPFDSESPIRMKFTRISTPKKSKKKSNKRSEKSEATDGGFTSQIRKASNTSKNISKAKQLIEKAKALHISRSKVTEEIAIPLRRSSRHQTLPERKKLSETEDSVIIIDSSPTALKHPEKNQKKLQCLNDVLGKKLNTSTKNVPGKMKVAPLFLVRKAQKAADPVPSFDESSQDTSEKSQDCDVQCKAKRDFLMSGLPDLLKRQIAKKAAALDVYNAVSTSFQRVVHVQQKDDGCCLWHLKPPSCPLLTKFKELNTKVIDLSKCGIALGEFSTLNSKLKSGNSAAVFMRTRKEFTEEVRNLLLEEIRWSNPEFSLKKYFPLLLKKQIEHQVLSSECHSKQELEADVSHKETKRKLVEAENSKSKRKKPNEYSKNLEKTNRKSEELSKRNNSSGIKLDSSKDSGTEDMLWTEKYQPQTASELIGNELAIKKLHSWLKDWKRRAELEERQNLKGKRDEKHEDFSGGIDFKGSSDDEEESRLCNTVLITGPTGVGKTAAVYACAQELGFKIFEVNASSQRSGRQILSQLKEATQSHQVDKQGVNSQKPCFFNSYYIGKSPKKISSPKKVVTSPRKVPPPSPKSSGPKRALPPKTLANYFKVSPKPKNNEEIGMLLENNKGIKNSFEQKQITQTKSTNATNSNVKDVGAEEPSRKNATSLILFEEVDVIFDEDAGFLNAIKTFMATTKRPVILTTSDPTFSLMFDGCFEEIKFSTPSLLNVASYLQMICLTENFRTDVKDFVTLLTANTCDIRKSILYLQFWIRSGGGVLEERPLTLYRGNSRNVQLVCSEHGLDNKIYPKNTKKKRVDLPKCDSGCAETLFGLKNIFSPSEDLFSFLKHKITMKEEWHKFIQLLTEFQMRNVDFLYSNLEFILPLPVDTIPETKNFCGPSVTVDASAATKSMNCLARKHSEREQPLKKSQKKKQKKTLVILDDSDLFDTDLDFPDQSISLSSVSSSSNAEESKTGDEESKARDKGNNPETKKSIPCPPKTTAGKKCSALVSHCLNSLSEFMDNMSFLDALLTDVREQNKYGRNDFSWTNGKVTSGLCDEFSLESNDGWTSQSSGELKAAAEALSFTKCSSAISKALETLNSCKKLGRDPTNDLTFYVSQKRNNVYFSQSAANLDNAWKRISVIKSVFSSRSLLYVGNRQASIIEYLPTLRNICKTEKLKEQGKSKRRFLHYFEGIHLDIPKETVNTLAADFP
Outline: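 Luminescence from ONE-Glo, developed 30 min at room temperature, served as read-out of ELG1-luciferase levels. Beforehand, reporter HEK293T cells received 5-fluorouridine plus test compound for 16 hr at 37 °C.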

Row | SMILES | Potency
15 | Cc1ccc(S(=O)(=O)N[C@@H](Cc2ccccc2)C(=O)CCl)cc1 | 14.6 µM (active)
16 | CC1CC2C3CCC4=CC(=O)C=C[C@]4(C)[C@@]3(F)[C@@H](O)C[C@]2(C)[C@@]1(O)C(=O)CO (some centres not stated) | inactive
17 | O=C(O)C1CCCN(CCC=C(c2ccccc2)c2ccccc2)C1 (configuration not stated) | inactive
18 | CCN(CC)CC#CCOC(=O)C(O)(c1ccccc1)C1CCCCC1 (configuration not stated) | inactive
19 | OCc1ccc(-c2nn(Cc3ccccc3)c3ccccc23)o1 | inactive
20 | CCCCS(=N)(=O)CCC(N)C(=O)O (configuration not stated) | inactive
21 | CC1=C(C(=O)O)N2C(=O)[C@@H](NC(=O)C(N)c3ccccc3)[C@H]2SC1 (some centres not stated) | inactive
22 | NC(=O)c1cccc(N)c1 | inactive
23 | Nc1nc(N)c2nc(CNc3ccc(C(=O)NC(CCC(=O)O)C(=O)O)cc3)cnc2n1 (configuration not stated) | inactive
24 | COc1cc2nc(N3CCCN(C)CC3)nc(NC3CCN(Cc4ccccc4)CC3)c2cc1OC | 25.9 µM (active)
25 | N[C@@H](Cc1ccc(O)c(O)c1)C(=O)O | inactive
26 | CC(C)NCC(O)c1ccc(NS(C)(=O)=O)cc1 (configuration not stated) | inactive
27 | CCN(CC)CCn1c(=O)c(Cc2ccc(OC)cc2)nc2ccccc21 | inactive
